Test results from the supplement of paper PMC7184167.
Structures can show the parent of a compound that is named as a salt.

test system: replication-induced senescent mouse newborn dermal fibroblasts (NBF); assay: relative cell viability of senescent cells (fraction); higher = less killing of senescent cells; settings: 1 µM; 3 days
Procedure: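 Replication-induced senescent newborn mouse skin fibroblasts (NBFs) in 24-well plates were treated with a Selleck FDA-approved drug library at 1 µM for 3 days.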

**Q.** `Cc1cn(-c2cc(NC(=O)c3ccc(C)c(Nc4nccc(-c5cccnc5)n4)c3)cc(C(F)(F)F)c2)cn1` [Nilotinib (AMN-107)] was tested. Which relative cell viability did it give?
**A.** 0.044

**Q.** Which relative cell viability does the source give for `CCCC(CCC)C(=O)O` [Valproic acid sodium salt (Sodium valproate)] here?
**A.** 1.11

**Q.** With `CCn1cc(C(=O)O)c(=O)c2cc(F)c(N3CCNCC3)nc21` [Enoxacin] as the compound, how does the relative cell viability read?
**A.** 1.05

**Q.** With `COC(=O)N[C@H](C(=O)N1CCC[C@H]1c1ncc(-c2ccc(-c3ccc(-c4cnc([C@@H]5CCCN5C(=O)[C@@H](NC(=O)OC)C(C)C)[nH]4)cc3)cc2)[nH]1)C(C)C` as the compound, how does the relative cell viability read?
**A.** 0.545

**Q.** With `COc1c(N2C[C@@H]3CCCN[C@@H]3C2)c(F)cc2c(=O)c(C(=O)O)cn(C3CC3)c12` [Moxifloxacin HCl] as the compound, how does the relative cell viability read?
**A.** 1.03

**Q.** For `CCCCC1=NC2(CCCC2)C(=O)N1Cc1ccc(-c2ccccc2-c2nnn[nH]2)cc1` [Irbesartan], which relative cell viability is on record?
**A.** 0.868

**Q.** `C[C@@H]1CN(c2c(F)c(N)c3c(=O)c(C(=O)O)cn(C4CC4)c3c2F)C[C@H](C)N1` [Sparfloxacin] was tested. Which relative cell viability did it give?
**A.** 0.71

**Q.** With `C=CCNC1=C2C[C@@H](C)C[C@H](OC)[C@H](O)[C@@H](C)/C=C(\C)[C@H](OC(N)=O)[C@@H](OC)/C=C\C=C(/C)C(=O)NC(=CC1=O)C2=O` [Tanespimycin (17-AAG)] as the compound, how does the relative cell viability read?
**A.** 0.966

**Q.** How did the relative cell viability turn out when `CN(C)CCOc1ccc(/C(=C(/CCCl)c2ccccc2)c2ccccc2)cc1` [Toremifene Citrate] was run?
**A.** 0.956

**Q.** With `C[C@@](Cc1ccc(O)c(O)c1)(NN)C(=O)O` [Carbidopa] as the compound, how does the relative cell viability read?
**A.** 1.05

**Q.** For `COc1ccccc1OCC(O)COC(N)=O` (stereo not given) [Methocarbamol], which relative cell viability is on record?
**A.** 1.03

**Q.** Which relative cell viability does the source give for `COc1ccc(CC2c3cc(OC)c(OC)cc3CC[N+]2(C)CCC(=O)OCCCCCOC(=O)CC[N+]2(C)CCc3cc(OC)c(OC)cc3C2Cc2ccc(OC)c(OC)c2)cc1OC` (stereo not given) [Atracurium Besylate] here?
**A.** 1.07

**Q.** Which relative cell viability does the source give for `COC(=O)c1ccc2c(C(=Nc3ccc(N(C)C(=O)CN4CCN(C)CC4)cc3)c3ccccc3)c(O)[nH]c2c1` [Nintedanib (BIBF 1120)] here?
**A.** 1.01

**Q.** How did the relative cell viability turn out when `Cn1ccnc1S` [Methimazole] was run?
**A.** 0.994

**Q.** For `CN(C)c1cc(NC(=O)CNC(C)(C)C)c(O)c2c1CC1CC3C(N(C)C)C(=O)C(C(N)=O)=C(O)C3(O)C(=O)C1=C2O` (stereo not given) [Tigecycline], which relative cell viability is on record?
**A.** 0.694

**Q.** With `Nc1nc2ccc(OC(F)(F)F)cc2s1` [Riluzole] as the compound, how does the relative cell viability read?
**A.** 0.836

**Q.** With `Nc1nc(F)nc2c1ncn2[C@@H]1O[C@H](CO)[C@@H](O)[C@@H]1O` [Fludarabine] as the compound, how does the relative cell viability read?
**A.** 0.0671

**Q.** How did the relative cell viability turn out when `CC(C)OC(=O)C(C(=O)OC(C)C)=C1SC=CS1` [Malotilate] was run?
**A.** 1.04

**Q.** `CNC(=C[N+](=O)[O-])NCCSCc1csc(CN(C)C)n1` [Nizatidine] was tested. Which relative cell viability did it give?
**A.** 0.956

**Q.** `O=C1[C@H](CC[C@H](O)c2ccc(F)cc2)[C@@H](c2ccc(O)cc2)N1c1ccc(F)cc1` [Ezetimibe] was tested. Which relative cell viability did it give?
**A.** 0.901

**Q.** With `C[C@H](Cn1cnc2c(N)ncnc21)OCP(=O)(O)O` [Tenofovir] as the compound, how does the relative cell viability read?
**A.** 0.893

**Q.** For `CC(C)Cc1ccc(C(C)C(=O)O)cc1` (stereo not given) [Ibuprofen], which relative cell viability is on record?
**A.** 0.765

**Q.** How did the relative cell viability turn out when `COc1ccc(C2CNC(=O)C2)cc1OC1CCCC1` (stereo not given) [Rolipram] was run?
**A.** 1.07

**Q.** `O=C1CCC(N2C(=O)c3ccccc3C2=O)C(=O)N1` (stereo not given) [Thalidomide] was tested. Which relative cell viability did it give?
**A.** 0.296

**Q.** For `N=C(N)NC(=N)N1CCOCC1` [Moroxydine HCl], which relative cell viability is on record?
**A.** 0.965

**Q.** With `CS(=O)(=O)c1ccc(C(=O)Nc2ccc(Cl)c(-c3ccccn3)c2)c(Cl)c1` [Vismodegib (GDC-0449)] as the compound, how does the relative cell viability read?
**A.** 0.521

**Q.** How did the relative cell viability turn out when `CC(C)[C@H](N)C(=O)OCCOCn1cnc2c(=O)nc(N)[nH]c21` [Valaciclovir HCl] was run?
**A.** 0.909

**Q.** How did the relative cell viability turn out when `CC(C)[C@H](O)C(=O)N[C@@H](C)C(=O)N[C@@H]1C(=O)N(C)CCc2ccccc21` was run?
**A.** 0.981

**Q.** With `O=NN(CCCl)C(=O)NC1CCCCC1` [Lomustine] as the compound, how does the relative cell viability read?
**A.** 1.02

**Q.** Which relative cell viability does the source give for `C#C[C@]1(O)CC[C@H]2[C@@H]3CCc4cc(O)ccc4[C@H]3CC[C@@]21C` [Ethinyl Estradiol] here?
**A.** 0.86

**Q.** With `CC(C)c1cc(-c2n[nH]c(=O)n2-c2ccc3c(ccn3C)c2)c(O)cc1O` [Ganetespib (STA-9090)] as the compound, how does the relative cell viability read?
**A.** 0.0837

**Q.** With `Cc1nc(C(=O)NCC(=O)O)c(O)c2ccc(Oc3ccccc3)cc12` [Roxadustat (FG-4592)] as the compound, how does the relative cell viability read?
**A.** 1.03

**Q.** For `CC/C(=C(/CC)c1ccc(O)cc1)c1ccc(O)cc1` [Diethylstilbestrol], which relative cell viability is on record?
**A.** 1.06

**Q.** For `C[C@H](CCC(=O)O)[C@H]1CC[C@H]2[C@@H]3[C@@H](O)C[C@@H]4C[C@H](O)CC[C@]4(C)[C@H]3CC[C@]12C` [Ursodiol], which relative cell viability is on record?
**A.** 0.448

**Q.** For `NC(=O)c1cnccn1` [Pyrazinamide], which relative cell viability is on record?
**A.** 1.17

**Q.** How did the relative cell viability turn out when `CC[C@H]1OC(=O)[C@H](C)[C@@H](O[C@H]2C[C@@](C)(OC)[C@@H](O)[C@H](C)O2)[C@H](C)[C@@H](O[C@@H]2O[C@H](C)C[C@H](N(C)C)[C@H]2O)[C@](C)(O)C[C@@H](C)C(=O)[C@H](C)[C@@H](O)[C@]1(C)O` [Erythromycin] was run?
**A.** 0.796

**Q.** `CNS(=O)(=O)CCc1ccc2[nH]cc(C3CCN(C)CC3)c2c1` [Naratriptan HCl] was tested. Which relative cell viability did it give?
**A.** 1.14

**Q.** How did the relative cell viability turn out when `Nc1ccc(O)c(C(=O)O)c1` [Mesalamine] was run?
**A.** 0.351

**Q.** With `O=c1[nH]c(=O)n([C@H]2C[C@H](O)[C@@H](CO)O2)cc1I` [Idoxuridine] as the compound, how does the relative cell viability read?
**A.** 0.949

**Q.** `COc1ccccc1OCC(O)CO` (stereo not given) [Guaifenesin] was tested. Which relative cell viability did it give?
**A.** 1.12
